For some assays here: Entries with a potency or affinity are not part of this list.
Key:
Parameters in all cases: scale not given: direction of the effect not stated beside the values
[1] = target: Protein translocase subunit SecA (Escherichia coli (strain K12)) (UniProt P10408); assay: Assay to Identify E. coli SecA ATPase Inhibitors; assay type: functional; details: 30 µM
[2] = target: T1, Ubiquitin-activating enzyme e1, putative (Leishmania donovani (strain BPK282A1)) (UniProt E9BSI1); assay: Leishmania donovani Ubiquitin Activating Enzyme (LdE1); assay type: functional; details: 30 µM
T1 sequence (whole entry): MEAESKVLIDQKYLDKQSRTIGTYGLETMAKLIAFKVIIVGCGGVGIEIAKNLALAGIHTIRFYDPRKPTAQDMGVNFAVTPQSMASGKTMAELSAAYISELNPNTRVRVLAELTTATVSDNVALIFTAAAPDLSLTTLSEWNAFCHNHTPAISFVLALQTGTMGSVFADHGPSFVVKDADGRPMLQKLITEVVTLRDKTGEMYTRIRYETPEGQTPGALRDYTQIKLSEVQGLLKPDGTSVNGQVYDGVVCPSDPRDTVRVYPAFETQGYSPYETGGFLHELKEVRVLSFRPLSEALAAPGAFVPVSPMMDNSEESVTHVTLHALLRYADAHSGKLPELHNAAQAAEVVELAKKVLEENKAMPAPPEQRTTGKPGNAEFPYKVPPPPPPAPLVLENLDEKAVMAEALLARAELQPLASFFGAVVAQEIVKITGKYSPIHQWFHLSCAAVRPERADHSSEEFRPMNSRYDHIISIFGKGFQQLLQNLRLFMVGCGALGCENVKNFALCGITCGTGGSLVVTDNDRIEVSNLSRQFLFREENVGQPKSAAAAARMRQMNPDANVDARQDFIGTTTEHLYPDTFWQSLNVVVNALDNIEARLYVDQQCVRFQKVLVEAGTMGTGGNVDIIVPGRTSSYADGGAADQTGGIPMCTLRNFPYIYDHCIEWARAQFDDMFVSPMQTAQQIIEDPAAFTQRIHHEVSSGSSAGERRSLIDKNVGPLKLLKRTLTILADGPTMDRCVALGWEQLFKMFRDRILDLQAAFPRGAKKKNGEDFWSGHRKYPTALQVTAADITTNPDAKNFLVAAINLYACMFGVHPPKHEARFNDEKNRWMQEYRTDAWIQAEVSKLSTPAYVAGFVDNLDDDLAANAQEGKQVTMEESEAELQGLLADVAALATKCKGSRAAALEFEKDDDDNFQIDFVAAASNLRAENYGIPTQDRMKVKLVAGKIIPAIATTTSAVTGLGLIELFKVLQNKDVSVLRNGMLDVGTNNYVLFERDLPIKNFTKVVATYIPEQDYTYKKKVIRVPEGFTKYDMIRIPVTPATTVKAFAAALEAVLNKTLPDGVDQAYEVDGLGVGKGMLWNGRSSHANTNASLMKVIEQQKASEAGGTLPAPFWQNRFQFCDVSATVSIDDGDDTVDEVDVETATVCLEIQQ

[3] = target: T2, Aspartate--tRNA(Asp/Asn) ligase (Mycobacterium tuberculosis (strain ATCC 25618 / H37Rv)) (UniProt P9WFW3); assay: Assay for Asp RNA synthetase-1 from Mycobacterium tuberculosis; assay type: functional; details: 30 µM; also: in the data most compounds retested in dose-response had high values
T2 sequence (whole entry): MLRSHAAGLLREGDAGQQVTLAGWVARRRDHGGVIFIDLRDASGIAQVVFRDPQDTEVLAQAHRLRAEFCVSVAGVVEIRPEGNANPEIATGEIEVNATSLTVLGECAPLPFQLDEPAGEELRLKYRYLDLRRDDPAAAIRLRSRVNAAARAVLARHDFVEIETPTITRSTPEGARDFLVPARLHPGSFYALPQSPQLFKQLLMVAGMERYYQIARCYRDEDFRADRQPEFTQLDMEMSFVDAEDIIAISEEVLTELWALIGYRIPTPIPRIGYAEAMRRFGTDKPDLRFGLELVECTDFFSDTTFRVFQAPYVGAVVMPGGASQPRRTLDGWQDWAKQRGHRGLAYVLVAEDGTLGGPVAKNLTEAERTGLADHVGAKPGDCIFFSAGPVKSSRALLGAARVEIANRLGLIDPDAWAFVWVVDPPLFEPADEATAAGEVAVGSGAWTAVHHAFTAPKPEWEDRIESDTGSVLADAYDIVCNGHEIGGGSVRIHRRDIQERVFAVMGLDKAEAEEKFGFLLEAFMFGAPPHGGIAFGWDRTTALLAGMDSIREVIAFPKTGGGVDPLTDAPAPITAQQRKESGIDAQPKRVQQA

[4] = target: AMP-activated protein kinase, AMPK (Homo sapiens) (UniProt P54646+O43741+P54619+Q9UGJ0+Q9Y478+Q13131+Q9UGI9); assay: AMP-dependent Kinase enzyme assay. An in vitro enzyme assay that detects ADP turnover that is directly proportional to AMPK activity. This uses naive AMPK that is activated during the assay with MK-8722; assay type: functional; details: 30 µM
[5] = target: Sialic acid-binding Ig-like lectin 9 (Homo sapiens) (UniProt Q9Y336); assay: Hs-Siglec9 ALPHAscreen SOP 20170721; details: 10 µM
Chain of Sialic acid-binding Ig-like lectin 9 (Homo sapiens) (Q9Y336 whole entry): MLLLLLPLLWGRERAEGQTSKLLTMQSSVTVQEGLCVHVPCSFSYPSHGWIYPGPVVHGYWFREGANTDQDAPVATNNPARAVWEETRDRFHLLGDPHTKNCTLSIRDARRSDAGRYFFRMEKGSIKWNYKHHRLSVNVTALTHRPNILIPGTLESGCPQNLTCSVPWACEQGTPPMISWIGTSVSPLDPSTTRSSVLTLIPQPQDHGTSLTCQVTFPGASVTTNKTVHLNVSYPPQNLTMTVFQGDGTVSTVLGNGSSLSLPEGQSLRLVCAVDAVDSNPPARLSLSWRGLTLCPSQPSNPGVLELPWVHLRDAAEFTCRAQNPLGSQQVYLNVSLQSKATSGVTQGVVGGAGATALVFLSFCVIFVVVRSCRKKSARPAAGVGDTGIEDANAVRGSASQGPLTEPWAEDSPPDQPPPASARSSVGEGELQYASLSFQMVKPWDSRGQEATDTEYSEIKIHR

Trypanosoma cruzi = assay: Trypanosoma cruzi phosphomannomutase and mannose-1-phosphate guanylyltransferase assay; assay type: functional; details: 10 µM
[6] = target: T3, Arginase-2, mitochondrial (Homo sapiens) (UniProt P78540); assay: in vitro enzyme assay to detect the production of urea directly proportional to the activity of Arginase II; assay type: functional; details: 33.3 µM; also: in the data most compounds retested in dose-response had high values
T3 sequence (whole entry): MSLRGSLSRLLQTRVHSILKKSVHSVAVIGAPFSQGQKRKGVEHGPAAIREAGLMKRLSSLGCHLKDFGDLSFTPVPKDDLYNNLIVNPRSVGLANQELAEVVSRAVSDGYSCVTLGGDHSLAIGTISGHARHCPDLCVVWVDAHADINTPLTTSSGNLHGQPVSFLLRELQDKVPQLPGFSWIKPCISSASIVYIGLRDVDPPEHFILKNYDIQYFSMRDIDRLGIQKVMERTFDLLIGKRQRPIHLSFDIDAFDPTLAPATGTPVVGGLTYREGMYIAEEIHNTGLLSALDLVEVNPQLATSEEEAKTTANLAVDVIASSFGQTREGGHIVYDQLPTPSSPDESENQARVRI

[7] = target: T4, Proteasome subunit beta (Trypanosoma cruzi) (UniProt O96673); assay: Trypanosoma cruzi proteasome chymotrypsin-like activity (TcProtChymo) assay.; also: in the data most compounds retested in dose-response had high values; assay type: functional; details: 9.37 µM
T4 sequence (whole entry): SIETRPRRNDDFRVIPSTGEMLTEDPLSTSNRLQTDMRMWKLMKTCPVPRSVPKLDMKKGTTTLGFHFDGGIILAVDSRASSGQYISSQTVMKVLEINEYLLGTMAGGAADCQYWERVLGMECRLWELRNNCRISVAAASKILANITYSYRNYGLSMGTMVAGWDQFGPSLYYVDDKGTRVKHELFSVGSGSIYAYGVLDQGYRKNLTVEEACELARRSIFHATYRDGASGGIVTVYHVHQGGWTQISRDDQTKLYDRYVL

Homo sapiens = organism: Homo sapiens; assay: To identify inhibition of the IFN signalling (Jak-Stat) pathway via expression of an eGFP reporter gene under the control of an IFN-stimulated response element (ISRE) containing MxA promoter.; assay type: functional; details: 30 µM
[8] = target: Shiga toxin 2 (Escherichia coli O157:H7) (UniProt P09385+P09386); assay: E. coli 0.157:H7 Shiga Toxin SOP - stx2 screening assay; assay type: functional; details: 30 µM
[9] = target: T5, Tyrosyl-tRNA synthetase, putative (Trypanosoma cruzi (strain CL Brener)) (UniProt Q4DSP6); assay: Trypanosoma cruzi tyrosyl tRNA synthetase (TcYRS) _High Tyrosine SOP; assay type: functional; details: 30 µM; also: in the data most compounds retested in dose-response had high values
T5 sequence (whole entry): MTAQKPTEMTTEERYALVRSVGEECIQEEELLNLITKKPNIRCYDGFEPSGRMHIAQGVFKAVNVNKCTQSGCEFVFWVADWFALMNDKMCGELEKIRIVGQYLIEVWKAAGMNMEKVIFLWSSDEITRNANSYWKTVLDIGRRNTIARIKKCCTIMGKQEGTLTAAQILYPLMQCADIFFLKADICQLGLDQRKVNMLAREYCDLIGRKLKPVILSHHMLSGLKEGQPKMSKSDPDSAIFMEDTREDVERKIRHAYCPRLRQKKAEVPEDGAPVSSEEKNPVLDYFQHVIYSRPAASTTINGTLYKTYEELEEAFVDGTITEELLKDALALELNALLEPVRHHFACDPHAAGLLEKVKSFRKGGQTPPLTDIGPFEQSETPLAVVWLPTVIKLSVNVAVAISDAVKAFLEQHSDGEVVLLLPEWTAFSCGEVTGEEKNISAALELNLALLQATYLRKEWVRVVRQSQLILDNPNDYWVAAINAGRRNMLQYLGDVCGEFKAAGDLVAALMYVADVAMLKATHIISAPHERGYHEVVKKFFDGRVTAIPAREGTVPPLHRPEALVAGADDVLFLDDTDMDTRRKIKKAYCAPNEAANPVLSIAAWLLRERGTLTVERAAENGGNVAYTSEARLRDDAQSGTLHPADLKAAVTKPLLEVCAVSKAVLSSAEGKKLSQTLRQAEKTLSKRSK

[10] = target: T5, Tyrosyl-tRNA synthetase, putative (Trypanosoma cruzi (strain CL Brener)); assay: Trypanosoma cruzi tyrosyl tRNA synthetase (TcYRS) SOP; assay type: functional; details: 30 µM
[11] = target: Chromo domain-containing protein 1 (Saccharomyces cerevisiae (strain ATCC 204508 / S288c) (Baker's yeast)) (UniProt P32657); assay: ScCHD-1 Enzyme Inhibition Assay; assay type: functional; details: 30 µM; also: in the data most compounds retested in dose-response had high values
Chain of Chromo domain-containing protein 1 (Saccharomyces cerevisiae (strain ATCC 204508 / S288c) (Baker's yeast)) (P32657 whole entry, the tested form may be a part): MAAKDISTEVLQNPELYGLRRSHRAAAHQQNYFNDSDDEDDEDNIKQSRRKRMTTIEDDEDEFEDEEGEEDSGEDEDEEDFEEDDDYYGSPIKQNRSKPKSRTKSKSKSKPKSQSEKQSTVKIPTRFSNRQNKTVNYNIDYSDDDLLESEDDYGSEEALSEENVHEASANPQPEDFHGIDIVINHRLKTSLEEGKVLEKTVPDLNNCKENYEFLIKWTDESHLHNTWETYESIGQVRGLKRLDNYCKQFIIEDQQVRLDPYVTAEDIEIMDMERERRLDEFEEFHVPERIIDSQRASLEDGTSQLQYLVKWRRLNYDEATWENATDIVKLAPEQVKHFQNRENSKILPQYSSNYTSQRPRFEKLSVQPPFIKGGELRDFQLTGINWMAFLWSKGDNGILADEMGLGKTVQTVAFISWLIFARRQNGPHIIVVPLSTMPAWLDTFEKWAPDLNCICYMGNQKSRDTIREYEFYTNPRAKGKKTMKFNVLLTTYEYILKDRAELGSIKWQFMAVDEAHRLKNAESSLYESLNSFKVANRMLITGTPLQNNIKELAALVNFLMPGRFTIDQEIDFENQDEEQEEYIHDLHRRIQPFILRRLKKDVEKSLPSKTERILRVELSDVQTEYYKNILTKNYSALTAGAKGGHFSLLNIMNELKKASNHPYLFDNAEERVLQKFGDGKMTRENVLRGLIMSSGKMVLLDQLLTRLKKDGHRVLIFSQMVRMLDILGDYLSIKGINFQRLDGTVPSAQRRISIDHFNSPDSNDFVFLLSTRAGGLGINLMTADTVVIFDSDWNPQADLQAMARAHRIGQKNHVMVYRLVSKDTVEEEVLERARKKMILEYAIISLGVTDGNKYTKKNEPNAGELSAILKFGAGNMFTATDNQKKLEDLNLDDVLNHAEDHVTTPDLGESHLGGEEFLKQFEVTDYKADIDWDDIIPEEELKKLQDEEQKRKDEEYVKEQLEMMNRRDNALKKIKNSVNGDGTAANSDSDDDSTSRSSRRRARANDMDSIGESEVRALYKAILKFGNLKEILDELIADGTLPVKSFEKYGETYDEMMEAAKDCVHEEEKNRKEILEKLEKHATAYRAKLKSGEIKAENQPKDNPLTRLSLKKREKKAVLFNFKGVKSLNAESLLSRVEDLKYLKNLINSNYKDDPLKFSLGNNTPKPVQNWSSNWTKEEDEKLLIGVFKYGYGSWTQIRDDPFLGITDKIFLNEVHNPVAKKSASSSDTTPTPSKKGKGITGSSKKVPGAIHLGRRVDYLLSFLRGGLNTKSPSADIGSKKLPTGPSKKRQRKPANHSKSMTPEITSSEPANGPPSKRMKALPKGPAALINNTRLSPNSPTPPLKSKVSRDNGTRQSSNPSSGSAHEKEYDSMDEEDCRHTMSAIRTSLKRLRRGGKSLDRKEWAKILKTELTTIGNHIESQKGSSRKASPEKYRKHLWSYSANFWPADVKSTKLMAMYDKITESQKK

Chain of Protein translocase subunit SecA (Escherichia coli (strain K12)) (P10408 whole entry): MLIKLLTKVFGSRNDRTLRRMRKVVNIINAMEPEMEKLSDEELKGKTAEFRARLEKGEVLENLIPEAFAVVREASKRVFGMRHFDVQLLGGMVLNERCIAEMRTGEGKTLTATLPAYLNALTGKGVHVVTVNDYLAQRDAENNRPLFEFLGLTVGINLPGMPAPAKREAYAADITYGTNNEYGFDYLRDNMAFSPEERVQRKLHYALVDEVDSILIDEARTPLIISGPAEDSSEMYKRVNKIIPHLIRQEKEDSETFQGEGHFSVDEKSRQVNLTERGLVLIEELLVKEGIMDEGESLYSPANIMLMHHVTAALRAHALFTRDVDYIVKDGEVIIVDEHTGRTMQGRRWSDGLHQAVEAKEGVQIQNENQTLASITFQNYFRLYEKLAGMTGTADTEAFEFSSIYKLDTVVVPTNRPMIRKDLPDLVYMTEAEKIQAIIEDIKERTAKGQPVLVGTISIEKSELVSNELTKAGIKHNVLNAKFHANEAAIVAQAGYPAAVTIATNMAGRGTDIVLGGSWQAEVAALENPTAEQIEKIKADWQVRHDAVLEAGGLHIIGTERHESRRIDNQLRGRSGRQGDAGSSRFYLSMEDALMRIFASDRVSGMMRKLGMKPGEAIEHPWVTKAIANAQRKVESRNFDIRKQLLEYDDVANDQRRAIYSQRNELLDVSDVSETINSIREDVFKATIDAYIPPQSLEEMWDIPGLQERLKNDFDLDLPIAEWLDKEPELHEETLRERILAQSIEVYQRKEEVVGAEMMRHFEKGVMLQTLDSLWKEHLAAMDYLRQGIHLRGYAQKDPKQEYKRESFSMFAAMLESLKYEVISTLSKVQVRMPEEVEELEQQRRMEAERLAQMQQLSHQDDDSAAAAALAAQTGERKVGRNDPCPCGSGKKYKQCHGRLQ

Row | SMILES | Percent Effect [1] | Percent Effect [2] | Percent Effect [3] | Percent Effect [4] | Percent Effect [5] | Percent Effect (Trypanosoma cruzi) | Percent Effect [6] | Percent Effect [7] | Percent Effect (Homo sapiens) | Percent Effect [8] | Percent Effect [9] | Percent Effect [10] | Percent Effect [11]
1 | O=C1CSC(c2ccsc2)c2sccc2N1 (stereo not given) | -4.83% | -57.3% | 4.27% | 7.24% | 10.3% | -3.34% | -4.4% | 7.21% | 6.1% | 5.43% | -1.06% | -2.56% | 106%
2 | Cn1cc(C(=O)N2CC[C@@H]3[C@@H]2CCN3Cc2cccnc2)cn1 | -4.7% | 8.11% | 1.51% | 4.43% | 1.46% | -2.83% | 0.955% | 17.7% | -13.9% | -2.5% | 3.24% | 12.8% | 0.704%
3 | O=C1N(c2cncnc2)CCC12CCCN(Cc1ccccn1)C2 (stereo not given) | -4% | 5.2% | 3.89% | 3.31% | 8.64% | -1.28% | 2.76% | 2.5% | -1.38% | -38.2% | 4.3% | 8.64% | 0.251%
4 | CN(Cc1cncnc1)[C@H]1CN(CC2CC2)[C@@H]2CCCO[C@@H]21 | -2.97% | 10.7% | 3.35% | -6.16% | 2.33% | 4.44% | -51.8% | 11.6% | -0.287% | -9.01% | 5.21% | 2.5% | -8.19%
5 | Cc1n[nH]c2c1C(c1ccc(O)c(Cl)c1)SCC(=O)N2 (stereo not given) | -3.6% | 4% | -0.755% | 21.6% | 4.97% | -3.73% | -6.16% | 5.18% | 10.7% | -29.6% | 9.52% | 15.4% | -4.99%
